# The whole screen tested about 63,000 compounds, of which about 1,100 (1.7%) were called active. Only a selection was taken, and actives are over-represented in it overall. Measured potencies and affinities stand elsewhere. Unmarked numbers belong to inactive results.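 The calls were made as follows: active = compounds whose percent cytotoxicity in the single-dose primary screen, scaled between solvent and toxic-drug controls, exceeds 50; inactive = the rest.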
# Experiment: viability loss of HPDE-C7K cells – cell-based, fluorescence, HTS, primary screen (AID 431);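 also: 0% = DMSO solvent wells and 100% = doxorubicin-treated wells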
# Details: HPDE-C7K KRASV12 cells, Alamar Blue viability, 48 h; at 10 µM; hits give high values
row,Compound,cytotoxicity
1,FC(F)C(F)(F)C(F)(F)C(F)(F)c1cc(-c2ccccc2)n[nH]1,82.9% (active)
2,CCCOC(=O)c1ccc(-c2c(C)noc2-c2ccc(OC)cc2O)o1,1.5%
3,COC(=O)c1c(N)sc(C(C)=O)c1C,0%
4,N#CC1=C(N)Oc2cc(O)ccc2C1c1ccncc1 (stereo unspecified),-1.3%
5,COc1ccc(OC)c(NC(=O)CNC(=O)Cn2cnc3ccccc3c2=O)c1,2.3%
6,O=C(Cn1cc2c(n1)CCCCC2)N1CCCCC1,5.5%
7,O=C(CCC1CCCC1)Nc1ccon1,-5.5%
8,CNC(=O)c1cc(S(=O)(=O)N(C)C)ccc1Cl,2.1%
9,CCCC(c1nnnn1CC1CCCO1)N1CCN(c2cc(Cl)ccc2C)CC1 (stereo unspecified),61.1% (active)
10,CC(C)Sc1nc(SCC(=O)NCc2ccco2)c2c3c(sc2n1)COC(C)(C)C3,0.4%
11,CN1C(=O)CC(N2CCN(CC(=O)N3CCCC3)CC2)C1=O (stereo unspecified),-1.8%
12,O=C(COC(=O)c1ccc2c(c1)OCO2)NCc1ccc(Cl)cc1,8.3%
13,COc1cc(Br)cc(/C=N/c2ncn[nH]2)c1O,85.2% (active)
14,CCOC(=O)c1ccc(NC(=O)CN2CCc3ccccc3C2)cc1,53.1% (active)
15,COc1cc(NS(=O)(=O)c2ccc(NC(=O)C3CCCO3)cc2)nc(OC)n1 (stereo unspecified),-15.8%
16,COc1ccc(C2CC(c3c(O)cc(C)oc3=O)=NCCS2)c(OC)c1 (stereo unspecified),69.2% (active)
17,CCn1c(=O)c(C(=O)Nc2cccnc2)c(O)c2ccccc21,11.7%
18,CCOC(=O)c1cc(NC(=O)c2ccoc2C)cc(C(=O)OCC)c1,15.5%
19,CCOC(=O)C1=C(C)C(c2ccc(OC)cc2OC)NC(=O)N1 (stereo unspecified),-21.1%
20,Cc1nc2sc3c(c2c2nnc(SCC(=O)NCc4ccco4)n12)CCCC3,5.1%
21,COc1ccccc1N1CCN(C(=O)CCCCn2c(=O)[nH]c3ccsc3c2=O)CC1,1.8%
22,O=C(Nc1nc2c(s1)CCCC2)c1cc2n(n1)C(C(F)(F)F)CC(C1CC1)N2 (stereo unspecified),52.5% (active)
23,Cc1nc(N)c(C#N)c(-c2ccccc2)c1C,18.7%
24,Cc1cc(C)nc(SCc2nnc(SCc3ccccc3Cl)o2)n1,-16.5%
25,CCOC(=O)N1CCN(C(=O)CCn2nc(-c3ccc(Cl)cc3)ccc2=O)CC1,-0.1%
26,COc1ccccc1OCc1nc2c3c(-c4ccccc4)c(-c4ccccc4)oc3ncn2n1,9.1%
